CYP2C9 inh = inhibitors of human CYP2C9 | P11712 | CYP2C9 Supersomes, luciferin-H conversion, luminescence | inhibition, % at 5 µM | 96,000 tested, 20% active | AID 777;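 active = blocking of liver enzyme CYP2C9 beyond about 50% at 5 µM, limit read from the data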
CYP2C19 inhib = human CYP2C19 inhibition; P33261; CYP2C19 Supersomes, luciferin-H EGE luminescence, 30 min; inhibition, % at 5 µM; 96,000 tested, 21% active;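 active = CYP2C19 inhibition above a set limit at 5 µM in the primary screen, cut at about 50% in these data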
Target sequence (P33261 whole entry, looked up): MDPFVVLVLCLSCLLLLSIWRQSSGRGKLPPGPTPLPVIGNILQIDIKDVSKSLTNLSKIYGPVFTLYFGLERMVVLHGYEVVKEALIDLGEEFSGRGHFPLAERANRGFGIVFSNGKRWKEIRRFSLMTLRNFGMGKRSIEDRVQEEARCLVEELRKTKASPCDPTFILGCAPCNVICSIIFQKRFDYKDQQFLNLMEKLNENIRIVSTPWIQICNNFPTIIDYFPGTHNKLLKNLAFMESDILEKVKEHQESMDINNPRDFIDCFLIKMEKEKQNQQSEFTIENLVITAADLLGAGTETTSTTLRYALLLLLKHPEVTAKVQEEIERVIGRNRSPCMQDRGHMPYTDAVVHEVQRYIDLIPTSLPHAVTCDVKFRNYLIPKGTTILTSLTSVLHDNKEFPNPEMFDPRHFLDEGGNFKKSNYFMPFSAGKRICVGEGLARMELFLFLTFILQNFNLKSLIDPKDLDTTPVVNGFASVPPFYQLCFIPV
Pyk2 oligo antag = antagonists of human Pyk2 oligomerization | Q14289 | Q293 cells, Pyk2 FERM NanoBiT luminescence; active compounds read low | z-score (the deposit names both 25 µM and 10 µM) | 99,000 tested, 0.83% active;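 active = Z-score of -3 or lower, scaled per plate to the spread of control and sample wells; inactive = z-score above -3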;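 also: negative z-score means lost luminescence so less FERM oligomerization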
CYP2C19 activ = cytochrome P450 2C19 (human) activation; 96,000 tested, under 10 active; P33261; activation factor at 5 µM; recombinant CYP2C19, luciferin-H EGE luminescence; active compounds read high; 0 = fully inhibited enzyme, 1 = untreated enzyme;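 active = activation factor of at least 2 at 5 µM in the primary screen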
CYP2C9 activ = activators of human CYP2C9. activation factor at 5 µM. P11712. recombinant CYP2C9, luciferin-H conversion, luminescence; active compounds read high; factor 1 = untreated enzyme, 0 = blocked. AID 1024. 96,000 tested, 1.4% active;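 active = activation factor of 2 or more for CYP2C9 at a 5 µM dose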
Large screens that a line does not name were inactive. A selection: hits, their analogues and other compounds. The true share with any hit is near 28%.

Cc1ccc(S(=O)(=O)N(c2ccccc2)C2CCS(=O)(=O)C2)cc1 (stereo not drawn)	none
O=C(NCCc1cccs1)C12CN(Cc3ccccc3)CC1C(c1cccc([N+](=O)[O-])c1)=NO2 (stereo not drawn)	CYP2C9 inh 73 (no result: Pyk2 oligo antag)
O=C(NCCSCc1ccc(Cl)cc1Cl)c1ccc(CN2CCOCC2)cc1	CYP2C9 inh 81
O=C(c1ccccc1Br)N1CCN(c2ccccc2)CC1	CYP2C19 inhib 60
CCC(C)(C)n1nnnc1C(c1cccnc1)N1CCN(c2cccc(C(F)(F)F)c2)CC1 (stereo not drawn)	CYP2C9 inh 58, CYP2C19 inhib 80
COc1cc(CCN2C(=O)c3cccc4cccc(c34)C2=O)c(S(=O)(=O)NCCCO)cc1OC	CYP2C19 inhib 66.4
CCOc1cc(-c2c(C)c(CC)nc(N)c2C#N)ccc1O	CYP2C19 inhib 63
COc1ccccc1CNC(=O)[C@@H]1CCCN1C(=O)C1CCN(S(=O)(=O)c2ccc(C)cc2)CC1	none
O=C(NCC1CCCO1)C1CC(=O)N(C2CCCC2)C1 (stereo not drawn)	none
COc1ccc(-n2cnnc2SCC(=O)c2cc(C)n(Cc3cccs3)c2C)cc1	CYP2C9 inh 76, CYP2C19 inhib 99
C=CCSc1nc(C)c2cc(C)cc(C)c2n1	none
COc1c(F)c(F)c(C(=O)Nc2ccccc2N2CCN(C(=O)C(C)C)CC2)c(F)c1F	CYP2C9 inh 77.6, CYP2C19 inhib 61.3
CN(C)c1ccc(/C=N/NC(=O)CN(c2ccccc2Cl)S(C)(=O)=O)cc1Br	none
C=C(C)C1Cc2c(C)nn(-c3nc(C)cc(C)n3)c2C1 (stereo not drawn)	none
Cc1[nH]c2ccc(-c3nnc(SCC(=O)N4CCCc5ccccc54)o3)cc2c1C	none
O=C1CC(=O)C(n2cncn2)C(c2ccc(Cl)cc2Cl)C1 (stereo not drawn)	CYP2C9 inh 74.5
O=C(NCc1cccnc1)c1cccc(S(=O)(=O)N2CCOCC2)c1	CYP2C19 inhib 61
O=c1c2cc(-c3ccccc3)sc2ncn1/N=C/c1ccco1	none
Cc1cc(NCc2ccccn2)nc2ccccc12	CYP2C19 inhib 56, CYP2C9 activ 3
CCOCCn1c(N(C)Cc2ccccc2)nc2c1c(=O)[nH]c(=O)n2C	none
CCOC(=O)C1=C(N)OC2=C(C(=O)CC(C)(C)C2)C1c1ccccc1OCC#N (stereo not drawn)	CYP2C9 inh 79, CYP2C19 inhib 71
CC12CCC(C(=O)N3CCCCCC3)(OC1=O)C2(C)C (stereo not drawn)	none
CCCNC(=O)c1c(N)n(-c2ccc3c(c2)OCO3)c2nc3ccccc3nc12	none
COC(=O)c1ccccc1NC(=O)CSc1nnc(-c2ccncc2)o1	CYP2C19 inhib 68.0
CCn1c(CSCc2ccc(C)cc2)nnc1SCC(=O)NCc1ccccc1	CYP2C9 inh 54
CN(C)/C=C1\C(=O)N(c2ccc(Oc3ccccc3)cc2)CS1=O (stereo not drawn)	none
CCCS(=O)(=O)n1nc(-c2ccc(OC)cc2)cc1N	CYP2C9 inh 86.8, CYP2C19 inhib 94.4 (no result: Pyk2 oligo antag)
O=C1Nc2ccccc2C(O)(C(=O)NCc2ccc3c(c2)OCO3)N1c1ccc(Cl)c(Cl)c1 (stereo not drawn)	none
Cn1nnc(-c2ccc(OCc3ccccc3F)cc2)n1	CYP2C19 inhib 66
N#CC1=C(N)N(c2ccc(Br)cc2)C2=C(C(=O)CCC2)C1c1cccnc1 (stereo not drawn)	CYP2C9 inh 52
CS(=O)(=O)Nc1ccc(C(=O)N2CCN(c3ccccc3F)CC2)cc1	none
Cc1cc(Cl)ccc1Oc1nc(-c2ccccc2)ncc1S(C)(=O)=O	none
COc1ccc(C2CC(c3ccccc3)Nc3nc(N)nn32)cc1 (stereo not drawn)	none
Cc1ncc(S(=O)(=O)c2ccccc2)c(-c2ccc(Cl)cc2Cl)n1	CYP2C19 inhib 73.3
CCN(c1ccccc1)S(=O)(=O)c1cnc[nH]1	CYP2C9 inh 100.0, CYP2C19 inhib 98.4
CCOC(=O)CSc1cc(C)nc(NC(C)=O)n1	none
Cc1nc2ccc(NC(=O)c3cccc(S(=O)(=O)N4CC(C)OC(C)C4)c3)cc2s1 (stereo not drawn)	CYP2C9 inh 66.2, CYP2C19 inhib 71.1
O=C(/C=C/Nc1ccc([N+](=O)[O-])cc1Br)c1cccc2ccccc12	none (no result: CYP2C9 inh, CYP2C19 inhib, CYP2C19 activ, CYP2C9 activ)
Cc1noc(C)c1COc1cccc(C(=O)Nc2ccc(OCc3ccccc3)cc2)c1	CYP2C9 inh 73, CYP2C19 inhib 62
CCOC(=O)c1c(C)[nH]c(C)c1C(=O)COC(=O)C1CCCN1S(=O)(=O)c1ccccc1F (stereo not drawn)	CYP2C9 inh 95.0, CYP2C19 inhib 100.4
O=C1Cn2c(nc3ccccc32)-c2ccccc2N1	none
CCCCc1nc(N2CCOCC2)c(C#N)c2c1COC(C)(C)C2	CYP2C9 inh 73.2, CYP2C19 inhib 86.8
CC(C)CNC(=O)COC(=O)c1cc(S(=O)(=O)N2CCCCC2)ccc1N1CCOCC1	CYP2C9 inh 69
O=C(c1ccco1)N1CCN(S(=O)(=O)c2cccc3nsnc23)CC1	CYP2C19 inhib 74.9
CCOC(=O)CC(=O)CSc1nc(N)c(C#N)c(-c2ccc(F)cc2)c1C#N	CYP2C9 inh 53, CYP2C19 inhib 62
CCOC(=O)CNC(c1ccccc1)c1cc(Br)ccc1NC(=O)OCC (stereo not drawn)	CYP2C9 inh 56.4
Cc1ccc(N(CC(=O)NCc2ccc3c(c2)OCO3)S(=O)(=O)c2c(C)noc2C)cc1	CYP2C9 inh 57.3, CYP2C19 inhib 97.6 (no result: Pyk2 oligo antag)
Cc1noc(C)c1S(=O)(=O)N1CCC(C(=O)N2CCC(N3CCCCC3)CC2)CC1	none (no result: Pyk2 oligo antag)
Cc1nc(SCC(=O)c2cccc([N+](=O)[O-])c2)n[nH]1	none
COc1cc(C2C(C(C)=O)=C(O)C(=O)N2CCc2ccc(OC)c(OC)c2)ccc1O (stereo not drawn)	none
CCOc1ccc2c(c1)C(C)=CC(C)(C)N2C(=O)Nc1ccccc1	CYP2C19 inhib 61
CC(=O)n1nc(-c2ccccc2)nc1NCc1ccc(F)cc1	none
CCCCC1(C)Nc2ccccc2-c2nc3ccccc3n21 (stereo not drawn)	CYP2C9 inh 57, CYP2C19 inhib 81
Cc1ccc(-c2noc(CSc3nnc(Cc4cccs4)n3-c3ccccc3)n2)cc1	CYP2C19 inhib 71.6 (no result: Pyk2 oligo antag)
Cc1cc(=O)n2nc(N3CCC(C(=O)NCc4cccnc4)CC3)sc2n1	none
O=C(CNS(=O)(=O)/C=C/c1ccccc1)OCC(=O)N1CCC(Cc2ccccc2)CC1	CYP2C9 inh 52
CC(NC(=O)NC12CC3CC(CC(C3)C1)C2)C1CCCO1 (stereo not drawn)	none (no result: CYP2C9 inh, CYP2C19 inhib, CYP2C19 activ, CYP2C9 activ)
Cc1ccc(C)c(-n2c(SCC(=O)Nc3nonc3C)nnc2-c2ccoc2C)c1	CYP2C9 inh 82.2
O=C(Nc1ccc(S(=O)(=O)NCc2cccnc2)cc1)c1ccco1	none
COc1cc(S(=O)(=O)N2CCOCC2)ccc1NC(=O)COC(=O)c1ccccn1	none
Cc1noc(C)c1CSc1nc2ccccc2[nH]1	none
CCOc1[nH]n(-c2ccc(Cl)cc2)c(=O)c1C=Nc1ccc(C)cc1	none (no result: Pyk2 oligo antag)
CCCCNC(=O)CS(=O)Cc1nc(-c2ccc(C)cc2)oc1C (stereo not drawn)	none (no result: Pyk2 oligo antag)
CCCc1nc2ccccc2c(C(=O)OCC(=O)NCc2ccco2)c1CC	CYP2C9 inh 70

Screening data deposited in PubChem BioAssay by Sanford-Burnham Center for Chemical Genomics.
